Source: the supplement of paper PMC7156485
± gives the standard deviation of the averaged measurements.

Tests used:
Settings in all cases: concentration: 10 µM; 24 h
[1] = test system: HCC1569; test: cell number relative to DMSO (% of DMSO); higher = more cells (less growth inhibition / toxicity)
In short: (§1)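 In 384-well plates holding 800 HCC1569 or TDF cells per well in RPMI with 10% FBS, compounds were tested at 10 µM for 24 h at 37 °C in triplicate. Fixation used 3.7% formaldehyde. Staining used a rabbit anti-H1.0 antibody with an AlexaFluor 647 secondary, plus DAPI. Each value, H1.0 nuclear intensity or cell number, is a median of replicates shown as percent of the plate control, and HCC1569 values were smoothed for positional effects.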

[2] = test system: TDF; test: as above
In short: as §1

[3] = test system: TDF; test: H1.0 immunofluorescence intensity relative to DMSO (% of DMSO); higher = stronger H1.0 induction, active = 120 or more
In short: as §1

[4] = test system: HCC1569; test: H1.0 immunofluorescence intensity relative to DMSO (% of DMSO); higher = stronger H1.0 induction, active = 140 or more
In short: as §1
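Wherever H1.0 immunofluorescence intensity relative to DMSO is given: TDF is a line of transformed human dermal fibroblasts of mesenchymal origin.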
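Wherever cell number relative to DMSO is given: TDF denotes transformed human dermal fibroblasts of mesenchymal origin.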

SMILES | cell number [1] | cell number [2] | H1.0 immunofluorescence intensity [3] | H1.0 immunofluorescence intensity [4]
Br.CN1CCc2cc(O)c(O)cc2C1Cc1ccc(O)c(O)c1.O.O.O (stereo not given) | 105 | 108 | 93.9 (inactive) | 89.2 (inactive)
COc1cc(CNC(=O)CCCCCCC(C)C)ccc1O [Dihydrocapsaicin] | 96.7 | 101 | 91.1 (inactive) | 97 (inactive)
CC(C(=O)O)c1cccc(Oc2ccccc2)c1 (stereo not given) [Fenoprofen] | 102 | 101 | 94.2 (inactive) | 120 (inactive)
CCN(CC)C(=O)c1ccc(Nc2nc(OCC3CCCCC3)c3[nH]cnc3n2)cc1 [Cdk2 Inhibitor IV,                 NU6140] | 73.4 | 51.1 | 98.1 (inactive) | 158 (active)
Cc1cc(Nc2ncc3cc(-c4c(Cl)cccc4Cl)c(=O)n(C)c3n2)ccc1F | 36.3 | 7.32 | 201 (active) | 187 (active)
CN(C)CCC(c1ccc(Cl)cc1)c1ccccn1.O=C(O)C=CC(=O)O (racemic) | 96.1 | 107 | 103 (inactive) | 94.5 (inactive)
CC#N.Nc1nc(Nc2ccc(S(N)(=O)=O)cc2)nn1C(=O)c1c(F)cccc1F [Aurora Kinase/Cdk Inhibitor] | 62 | 39.5 | 98.1 (inactive) | 83.7 (inactive)
CNC(=O)C1OC(n2cnc3c(NCc4ccc(N)cc4)ncnc32)C(O)C1O (stereo not given) | 99.9 | 98.3 | 93.8 (inactive) | 90.6 (inactive)
CCCCCCCCCCCCCCCCCCOP(=O)([O-])OC1CC[N+](C)(C)CC1 [1,1-dimethylpiperidinium-4-yl octadecyl phosphate] | 103 | 96.6 | 98.2 (inactive) | 103 (inactive)
CCCCn1c(=O)c2c(ncn2CC(C)=O)n(CCCC)c1=O [Denbufylline] | 103 | 112 | 87.3 (inactive) | 106 (inactive)
CCCCCC1OC1CC=CCC=CCC=CCCCC(=O)O (stereo not given) [14,15-Epoxyeicosatrienoic acid] | 103 | 112 | 103 (inactive) | 94.8 (inactive)
O=C1CSc2ccccc2N1Cc1cccc(C(F)(F)F)c1 [4-[3-(trifluoromethyl)benzyl]-2H-1,4-benzothiazin-3(4H)-one] | 102 | 106 | 96.3 (inactive) | 105 (inactive)
CC(NCCc1ccc(O)cc1)C(O)c1ccc(O)cc1.Cl (stereo not given) [Ritodrine hydrochloride] | 107 | 113 | 101 (inactive) | 91.5 (inactive)
CNC(=O)C1OC(n2cnc3c(NCc4cccc(I)c4)ncnc32)C(O)C1O (stereo not given) | 102 | 114 | 87.4 (inactive) | 82.1 (inactive)
CCCCCCCCC=CCC=CCC=CCCCC(=O)O [5(Z), 8(Z), 11(Z)-Eicosatrienoic Acid] | 102 ± 2.9 | 105 ± 7.9 | 98.1 (inactive) | 97.8 (inactive)
Cc1cc(C(C)Nc2ccccc2)c2nc(N3CCOCC3)cc(=O)n2c1 (stereo not given) | 80.7 | 109 | 92.5 (inactive) | 136 (inactive)
CC(C)(C)C(=O)Oc1ccc(S(=O)(=O)Nc2ccccc2C(=O)NCC(=O)[O-])cc1.O.[Na+] | 101 | 98.8 | 87.6 (inactive) | 108 (inactive)
CC(C)(C)c1ccc(S(=O)(=O)Nc2ccc(-n3ccnc3)cc2)cc1 [Stem-Cell Factor/c-Kit Inhibitor, ISCK03] | 100 | 102 | 103 (inactive) | 99.6 (inactive)
CCCCCC=CCC=CCC=CCCCCCCC(=O)OC(COCCCCCCCCCCCCCCCC)COP(=O)([O-])OCC[N+](C)(C)C (stereo not given) | 101 | 98.5 | 96.6 (inactive) | 96.9 (inactive)
COC(=O)c1ccc(O)c2[nH]c3c(C=O)c(O)cc(=O)c-3nc12 [Lomofungin] | 105 | 117 | 94.3 (inactive) | 101 (inactive)
CCn1c(-c2nonc2N)nc2c(C#CC(C)(C)O)ncc(OCC3CCCNC3)c21 (stereo not given) | 72.9 | 71.5 | 103 (inactive) | 120 (inactive)
CCN1CCN(C(=O)NC(C(=O)NC2C(=O)N3C2SC(C)(C)C3C(=O)O)c2ccccc2)C(=O)C1=O (stereo not given) [Piperacillin] | 101 | 100 | 95.4 (inactive) | 119 (inactive)
O.Oc1cc(O)c2c(c1)OC(c1ccc(O)c(O)c1)C(O)C2 (single isomer, unassigned; (+)) [(+)-Catechin Hydrate] | 98.9 | 110 | 90.6 (inactive) | 91.7 (inactive)
Nc1ccn(C2OC(CO)C(O)C2O)c(=O)n1 (stereo not given) [Cytarabine] | 79.6 | 51.3 | 105 (inactive) | 102 (inactive)
CCCCCC=CCC=CCC=CC=CC1CCCC(=O)O1 (racemic) | 106 | 97 | 98.2 (inactive) | 103 (inactive)
